Assay outcomes as filed in PubChem BioAssay.
Algae TAG accum – inducers of TAG accumulation in Chlamydomonas, primary screen, qHTS, Chlamydomonas reinhardtii; Nile Red fluorescence, 72 h; calls only at 10 µM (by protocol); 44,000 compounds, 0.84% hits; call rule not given here;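 further: hits raise Nile Red signal meaning more stored TAG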
Of the large screens only hits and unclear results are named; the others gave an inactive call. The full list was thinned out, with hits kept by preference.

c1ccc(CN2CCN(C3C4CC5CC(C4)CC3C5)CC2)cc1 (stereo not given)	none
CN1CCCN(Cc2ccc([N+](=O)[O-])o2)CC1	Algae TAG accum active
COc1ccccc1CC(=O)NC1CC(C)(C)NC(C)(C)C1	none
Cc1ccc2nc(SCc3ccccc3)c(C=O)c(=O)n2c1	Algae TAG accum active
Cc1ccc(S(=O)(=O)c2cc3c(=O)n4cc(C)ccc4nc3n(Cc3ccccc3)c2=N)cc1	none
CC(C)(C)c1csc(NC(=O)c2ccco2)n1	none
Oc1ccccc1CNCCC12CC3CC(CC(C3)C1)C2	Algae TAG accum active
NC(=O)C1CCN(Cc2cccc(Br)c2)CC1	none
Cc1cc(Br)ccc1OCCCN1CCOCC1	none
CN1CCCN(Cc2ccc(-c3ccccc3[N+](=O)[O-])o2)CC1	none
COc1ccc(NC(=O)CCC2CCCCC2)c(OC)c1	none
C=CCn1c(SCC(=O)O)nnc1-c1ccc(OC)cc1	none
Cc1cc(OCC(O)CN2CCN(CCO)CC2)ccc1C(C)C (stereo not given)	Algae TAG accum active
CCOc1ccc(Nc2nc(CC(=O)O)cs2)cc1	none
O=C(C1CCCO1)N1CCN(c2ccc([N+](=O)[O-])cc2)CC1 (stereo not given)	none
COc1ccc(OCC(=O)Nc2cc(OC)c(OC)cc2C(=O)O)cc1	none
CC1CCN(S(=O)(=O)c2ccc(NC(=O)c3cccc([N+](=O)[O-])c3)cc2)CC1	Algae TAG accum active
COc1ccccc1CC(=O)NC12CC3CC(CC(C3)C1)C2	none
C/C=C(\C)CN1CCN(CC)CC1	none
COc1cc(NC(=O)CSCc2ccccc2)c(C(=O)O)cc1OC	none
CC(NC(=O)c1ccccc1Br)C1CC2CCC1C2 (stereo not given)	none
COc1ccc(OC)c(N(CC(=O)Nc2cc(C)ccc2C)S(C)(=O)=O)c1	none
Cc1ccc(NS(=O)(=O)c2ccc([N+](=O)[O-])cc2)cc1	none
Cc1ccc(S(=O)(=O)c2ccc(C)cc2)cc1	none
OC(C#Cc1ccccc1)c1ccco1 (stereo not given)	none
O=C(O)c1ccc(Br)c(S(=O)(=O)Nc2ccc(Cl)cc2)c1	none
CN1CCN(Cc2ccc3c(c2)Cc2ccccc2-3)CC1	Algae TAG accum active
CC(NC(=O)c1ccccc1[N+](=O)[O-])C1CC2CCC1C2 (stereo not given)	none
CCN1CCN(Cc2ccc(-c3ccccc3[N+](=O)[O-])o2)CC1	none
Fc1ccccc1N1CCN(C2Cc3ccccc3C2)CC1	none
OC1CCCN(Cc2ccc3c(c2)Cc2ccccc2-3)C1 (stereo not given)	none
CC(C)=CCC/C(C)=C/CN1CCCN(C)CC1	none
CC1CN(CC(O)COc2ccc(Cl)cc2Cl)CC(C)O1 (stereo not given)	none
Cc1ccc(S(=O)(=O)c2ccc(-c3ccc([N+](=O)[O-])cc3)cc2)cc1	Algae TAG accum active
Cc1ccc(C)c(OCC(=O)NC2CCCCC2)c1C	none
CCOc1ccc(C2=CSC3=NCCN23)cc1	Algae TAG accum active
O=C(Nc1ccc(S(=O)(=O)N2CCCCC2)cc1)c1cccc([N+](=O)[O-])c1	none
Clc1ccc(OCCN2CCOCC2)c(Br)c1	none
CN(CC(O)COCc1ccc2c(c1)OCO2)C1CCCCC1 (stereo not given)	none
Cc1cc(C)n(CC(O)COc2ccc(C(C)C)c(C)c2)n1 (stereo not given)	none
Nn1c(SCC(=O)NC23CC4CC(CC(C4)C2)C3)nnc1-c1ccc(Cl)cc1Cl	Algae TAG accum active
Nc1nnc(COc2ccccc2F)s1	none
CCOc1ccccc1N1CCN(C(=O)C2CCN(CC3CCCCC3)CC2)CC1	none
COc1ccc(C(=O)Nc2ccc([N+](=O)[O-])cc2)cc1S(=O)(=O)N1CCOCC1	none
COc1cc(OC)cc(-c2nc(-c3ccc(Cl)cc3)no2)c1	none
Cc1ccc(OCCN2CCOCC2)c(Br)c1	none
Cc1cccc(NC(=O)Nc2ccccc2)c1C	none
OCCN1CCN(C2C3CC4CC(C3)CC2C4)CC1 (stereo not given)	Algae TAG accum active
Clc1cc(Br)ccc1OCCCN1CCCC1	none
COc1cc(C(=O)Nc2cccc(Br)c2)cc(OC)c1OC	none
Cc1cccc(C(=O)Nc2ccc(C)cc2NC(=O)c2cccc(C)c2)c1	none
CC1CCCN(C(=O)COc2ccc(Cl)cc2)C1 (stereo not given)	Algae TAG accum active
C#CCSC1=C(C#N)[C@H](c2ccccc2[N+](=O)[O-])C(C(C)=O)=C(C)N1	none
O=[N+]([O-])c1ccc(OCC(O)CN(C2CCCCC2)C2CCCCC2)cc1 (stereo not given)	none
Cc1onc(-c2c(Cl)cccc2Cl)c1C(=O)Nc1ccc(F)c(F)c1	none
CC(NCC(O)COc1ccc(Br)cc1)c1ccccc1 (stereo not given)	none
CC(C)(C)C(=O)NCCC12CC3CC(CC(C3)C1)C2	none
CC(CCc1ccccc1)NC(=O)c1ccc(NC(=O)C2COc3ccccc3O2)cc1 (stereo not given)	none
O=[N+]([O-])c1ccc(CN2CCc3ccccc3C2)cc1	Algae TAG accum active
COc1cc(C(=O)Nc2ccc(S(=O)(=O)NC(C)=O)cc2)cc(OC)c1OC	none
Nn1c(SCC(=O)Nc2ccccc2F)nnc1-c1ccc(Cl)cc1Cl	none
CCN(CC(O)COc1ccc(Br)cc1)C1CCCCC1 (stereo not given)	Algae TAG accum active
CN(C)C(=O)CSc1nnc(-c2ccc(Cl)cc2Cl)n1N	none
Cc1cc(C)nc(N=C(N)Nc2ccc(Oc3ccccc3)cc2)n1	none
O=c1[nH]c(C=Cc2ccccc2Cl)nc2ccccc12	none
C1CCN(C2CCN(C3C4CC5CC(C4)CC3C5)CC2)CC1 (stereo not given)	none
CCc1cccc(OCC(=O)Nc2cc(OC)c(OC)cc2C(=O)O)c1	Algae TAG accum active
COc1ccc(C(=O)Nc2ccc(S(=O)(=O)Nc3ncccn3)cc2)cc1[N+](=O)[O-]	none
O=C(CN1CCCCC1)NCC12CC3CC(CC(C3)C1)C2	Algae TAG accum active
NC(=O)c1ccc(-n2nnnc2SCc2ccc(Cl)cc2)cc1	none
COc1cc(C)c(C)cc1S(=O)(=O)NCCN1CCOCC1	none
CC(C(=O)NCc1cccnc1)N(c1ccccc1)S(C)(=O)=O (stereo not given)	none
CC(C)=CCC[C@H](C)CCN1CCN(C)CC1	Algae TAG accum active
Fc1ccccc1N1CCN(CC2CCCCC2)CC1	Algae TAG accum active
COc1ccc(Cl)cc1NC(=O)c1cccc(C)c1	none
COc1ccc(Nc2ccc(C(=O)N3CC(=O)Nc4ccccc43)cc2[N+](=O)[O-])cc1	none
Cc1ccc(N(CC(=O)Nc2ccc3c(c2)OCO3)S(C)(=O)=O)c(C)c1	none
O=C(O)CNC(=O)NC12CC3CC(CC(C3)C1)C2	none
CC1CN(CC(O)COc2ccc(C(C)(C)C)cc2)CC(C)O1 (stereo not given)	Algae TAG accum active
Cc1c(O)ccc2c(=O)c(-c3nc4ccccc4s3)c(C(=O)O)oc12	none
O=[N+]([O-])c1ccc(CN2CCOCC2)cc1	none
C=CCn1c(SCC(=O)O)nnc1-c1ccc([N+](=O)[O-])cc1	Algae TAG accum active
O=C1C(=O)N(c2nccs2)C(c2cccc([N+](=O)[O-])c2)C1=C(O)c1ccccc1 (stereo not given)	none
Cc1ccc([N+](=O)[O-])cc1Cc1c(F)cc(F)cc1F	none
O=C(O)Cc1ccc(NC(=O)CSc2ccccc2)cc1	none
CCC(C)c1ccc(NS(=O)(=O)c2ccc(OC)cc2)cc1 (stereo not given)	none
CN1CCCN(Cc2cccc(Oc3ccccc3)c2)CC1	Algae TAG accum active
Cc1cc(I)ccc1S(=O)(=O)NCCCN1CCOCC1	Algae TAG accum active
CCc1c(O)nc(SC(C)CC)n(-c2ccccc2)c1=O (stereo not given)	none
O=C(c1ccccc1F)N1CCN(Cc2ccc([N+](=O)[O-])cc2)CC1	none
Cc1ccc2c(Cl)c(C(=O)Nc3ccc(N(C)C)cc3)sc2c1	none
CCOC(=O)N1CCN(CC(O)COc2ccc(Cl)cc2Cl)CC1 (stereo not given)	none
O=C(CSc1nc2ccccc2[nH]1)NCc1cc(C(=O)c2ccccc2)ccc1O	none
O=C(NCC12CC3CC(CC(C3)C1)C2)NC1CCCCC1	none
O=C(O)c1ccc2c(c1)C(=O)N(c1ncc([N+](=O)[O-])s1)C2=O	none
O=C(NCc1ccccc1)C(=O)NCc1ccncc1	none
CC(=O)c1sc(NC(=O)c2ccc([N+](=O)[O-])s2)nc1-c1ccccc1	none
Cc1ccc(NC(=O)C2CC=CCC2C(=O)O)c(Br)c1 (stereo not given)	none
